Screening data: PubChem BioAssay, National Center for Advancing Translational Sciences (NCATS)
GLS inhibitor: blocks human kidney-isoform glutaminase activity. hit rate 0.21% among 410,000. Potency, µM (highest dose often 45.5 µM), for the others: at the highest dose activity change, negative = inhibition, usual class: inhibitors. O94925. GLS enzymatic activity, qHTS titration; further: potency means the concentration at half of the fitted maximal effect; on the % scale 0 is the no-effect control and ±100 the full control effect
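Compounds were pin-transferred onto hKGA, after which L-glutamine (1 mM solution) and a detection mix of glutamate oxidase, HRP and Amplex Red were added. Initial and 30 min RT fluorescence reads were collected.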
IDH1 R132H inh: inhibitors of human mutant IDH1 R132H; IDH1-R132H enzyme, NADPH consumption, diaphorase/resazurin fluorescence; Potency, µM (highest dose often 76.6 µM), for inactives: top-dose activity change, negative = inhibition, hits mostly inhibitors; hit rate 0.093% among 390,000; further: potency means the concentration at half of the fitted maximal effect; on the % scale 0 is the no-effect control and ±100 the full control effect; nearly all actives have a fitted effect of over 65% in size
Target sequence (O75874 whole entry R132H, stated change not applied): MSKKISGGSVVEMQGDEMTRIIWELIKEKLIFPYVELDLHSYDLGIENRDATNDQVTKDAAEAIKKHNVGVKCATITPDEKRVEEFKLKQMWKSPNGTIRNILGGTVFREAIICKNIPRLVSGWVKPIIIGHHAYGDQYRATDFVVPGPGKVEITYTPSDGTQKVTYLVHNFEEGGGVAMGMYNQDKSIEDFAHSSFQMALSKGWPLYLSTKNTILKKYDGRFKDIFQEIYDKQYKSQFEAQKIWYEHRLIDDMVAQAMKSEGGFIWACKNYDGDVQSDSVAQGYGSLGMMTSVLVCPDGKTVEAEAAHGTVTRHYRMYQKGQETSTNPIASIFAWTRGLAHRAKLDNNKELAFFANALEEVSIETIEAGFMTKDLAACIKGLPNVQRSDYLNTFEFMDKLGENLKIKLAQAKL
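IDH1-R132H (0.5 ug/mL dispensed) in pH 7.5 Tris buffer was preincubated 30 min with compound, then given a substrate mix of 0.016 mM NADPH and 2 mM alpha-KG for 80 min at room temperature; remaining NADPH was read by diaphorase/resazurin fluorescence.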
PGK inhibitor: T. brucei PGK inhibition; P07378; PGK/GAPDH coupled, Kinase-Glo luminescence, 60 min; Potency, µM (highest dose often 57.5 µM), without a hit: top-dose activity change, negative = inhibition, hits mostly inhibitors; hit rate 0.043% among 380,000; AID 602233; further: potency means the concentration at half of the fitted maximal effect; on the % scale 0 is the no-effect control and ±100 the full control effect; nearly all actives have a fitted effect of over 60% in size
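Luminescent ATP detection (Kinase-Glo Plus) follows a 60-minute room-temperature incubation, with wells lacking PGK as controls. Buffer: 100 mM TEA (pH 7.6), 5 mM MgCl2, 0.01% Tween-20. Coupling enzyme GAPDH (100 nM final) supplies unstable 1,3-BPG in-well.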
Pin1 inhibitor: human Pin1 inhibition; Pin1 FP peptide displacement, HiFluor488, 10 min; hit rate 0.009% among 390,000; Potency, µM (top dose mostly 115 µM), for inactives: at the highest dose activity, negative = inhibition, usual class: inhibitors; AID 504891; active means well fitted inhibition curve with a large enough effect in the polarisation, with a control signal flat, not every such curve was filed as active; inconclusive means small, poorly fitted or top-dose-only effect, or effect the other way, or a change in a side signal; inactive means no such curve, though single readings can be large or run the other way; the % refers to the polarisation; further: potency means the concentration at half of the fitted maximal effect; on the % scale 0 is the no-effect control and ±100 the full control effect
Target sequence (Q13526 whole entry, looked up): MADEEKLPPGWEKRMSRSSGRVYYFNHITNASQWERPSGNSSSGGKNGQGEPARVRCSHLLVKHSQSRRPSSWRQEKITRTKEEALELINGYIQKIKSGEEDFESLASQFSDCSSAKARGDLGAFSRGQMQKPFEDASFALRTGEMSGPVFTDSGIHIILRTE
Resorufin autofl: interferes with resorufin fluorescence in IDH1 counter-screen. inhibition of signal, % at 51.2 µM. 750 tested, under 10 active. Resorufin detection reagent fluorescence interference, cell-free. shares compounds with IDH1 R132H inh;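 further: 0% = wells with normal resorufin and full inhibition = wells lacking resorufin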
WT IDH1 inh: inhibits human wild-type IDH1, mutant selectivity check; hit rate 9% among 750; WT IDH1 enzyme, NADPH diaphorase/resazurin fluorescence; Potency, µM (top dose mostly 115 µM), for the others: at the highest dose activity change, negative = inhibition, hits mostly inhibitors; shares compounds with IDH1 R132H inh;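 further: potency means the concentration at half of the fitted maximal effect; 0% = full WT IDH1 enzyme control and full inhibition = no enzyme wells; nearly all actives have a fitted effect of over 55% in size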
Target sequence (O75874 whole entry, looked up): as the sequence (O75874 whole entry R132H, stated change not applied) above, with H132R counted along it
mIDH1 confirm: confirmation of human mutant IDH1 inhibitors; IDH1 R132H enzyme, NADPH diaphorase/resazurin fluorescence; AID 624002; hit rate 83% among 750; shares compounds with IDH1 R132H inh; Potency, µM (doses to about 76.6 µM), inactives show top-dose activity change, negative = inhibition, actives largely listed as inhibitors; further: potency means the concentration at half of the fitted maximal effect; nearly all actives have a fitted effect of over 50% in size
An asterisk follows results filed as active; i = inactive; ? = inconclusive; / = no result shown; ! = a repeat was not active. The list is not random: actives were taken first. Their share in the collection is about 0.33%. Unless noted, the call rests on the fitted dose curve; in most records, active means well fitted curve in the direction sought with a large enough effect; inconclusive means small, poorly fitted or top-dose-only effect, or another doubt; inactive means no such curve, though single readings can be large; an effect the other way counts as inactive or inconclusive.

SMILES	GLS inhibitor	IDH1 R132H inh	PGK inhibitor	Pin1 inhibitor	Resorufin autofl	WT IDH1 inh	mIDH1 confirm
CC(C)(C)n1nnnc1C(c1cccs1)N(Cc1cccnc1)Cc1ccccc1Cl (stereo not given)	-11%	?	-11%	1%	3	1%	20µM*
COc1cc(/C=C/C(=O)/C=C(O)/C=C/c2ccc(O)c(OC)c2)ccc1O	35µM*!	-10%	-2%	?	/	/	/
CC(=O)SC1CC(=O)N(c2ccc(C(C)(C)C)cc2)C1=O (stereo not given)	2%	?	i	-11%	3	2%	22µM*
CC(C)c1ccc(C2c3c(-c4ccccc4O)n[nH]c3C(=O)N2Cc2ccncc2)cc1 (stereo not given)	10%	16µM*	-10%	-1%	-14	-4%	22µM*
CCOc1cccc(C2c3c(-c4cc(C)ccc4O)n[nH]c3C(=O)N2Cc2ccco2)c1 (stereo not given)	4%	32µM*	-4%	?	1	-2%	11µM*
O=c1[nH]c(/C=C/c2ccc([N+](=O)[O-])cc2)c([N+](=O)[O-])c(=O)[nH]1	9%	46µM*	-8%	-1%	7	-9%	32µM*
COc1cccc(-n2c(SCC(=O)NCCC3=CCCCC3)nc3n[nH]c(C)c3c2=N)c1	20µM*	0%	-2%	4%	/	/	/
COc1cc(N=c2c([N+](=O)[O-])nn(-c3ccc4c(c3)OCCO4)n2O)cc(OC)c1	15%	8%	-2%	1%	/	/	/
Cc1cc(NC(=O)CCC(=O)N(c2ccccc2)C(C(=O)NC2CCCC2)c2ccccc2C)no1 (stereo not given)	10%	37µM*	-2%	0%	2	7%	13µM*
O=[S+]([O-])(c1ccc2c(c1)OCCO2)N1CCN([S+](=O)([O-])c2ccccc2Br)CC1	/	/	/	-15%	/	/	/
Cc1cc2c(s1)c1cnn(Cc3ccc(Cl)c(F)c3)c(=O)c1n2C	/	/	/	-1%	/	/	/
CCC(C)Nc1nc(N)c([N+](=O)[O-])c(Nc2ccccc2OC)n1 (stereo not given)	?	-18%	3%	5%	/	/	/
CCCC(=O)C1=C(c2ccc(C)cc2)N(C(=O)CCC)n2cnnc2S1	3%	40µM*	8%	-1%	-3	272%	40µM*
O=S(=O)(c1ccc2c(c1)OCCO2)N1CCN(S(=O)(=O)c2ccc(F)c(F)c2F)CC1	/	/	/	3%	/	/	/
CCO[C@@H]1OC(C(=O)Nc2ccccc2)=C[C@H](c2ccc(C(F)(F)F)cc2)[C@H]1CCCO	2%	?	-10%	-2%	-4	-4%	22µM*
CCCN(C(=O)c1cc2c(=O)n(CC)c3ccccc3c2s1)c1ccccc1F	-15%	-17%	i	0%	/	/	/
CCC(C)C1OC2(C=CC1C)CC1CC(C/C=C(\C)C(OC3CC(OC)C(OC4CC(OC)C(NC(C)=O)C(C)O4)C(C)O3)C(C)/C=C/C=C3\COC4C(O)C(C)=CC(C(=O)O1)C34O)O2 (stereo not given) (tested in a mixture with another compound)	-2%	/	/	/	/	/	/
CS(=O)(=O)N1CCN(c2nc(-c3ccc(Br)cc3)cs2)CC1	/	/	/	-3%	/	/	/
CC/C=C(\C(=O)N[C@H]1C(=O)N2C(C(=O)OCOC(=O)C(C)(C)C)=C(COC(N)=O)CS[C@H]12)c1csc(N)n1	13%	/	/	/	/	/	/
COc1ccc(Br)cc1/C=N/NC(=O)c1nc(-c2ccccc2)n2c1CCCCC2	-1%	?	-1%	11%	3	1%	?
COc1ccc(C2Oc3ccccc3C(=O)N2Cc2ccccc2)cc1COc1ccc(NC(C)=O)cc1 (stereo not given)	/	/	/	11%	/	/	/
CC1(C)S[C@@H]2[C@H](NC(=O)[C@H](N)c3ccc(O)cc3)C(=O)N2[C@H]1C(=O)O	-26%	-19%	-6%	?	/	/	/
O=C(/C=C/c1cccs1)Nc1scc(-c2ccccc2)c1C(=O)O	-28%	?	?	?	-25	35µM*	35µM*
COc1ccc(C2Nc3ccccc3C(=O)N2Cc2cccc(-c3ccccc3)c2)cc1COc1ccc(NC(C)=O)cc1 (stereo not given)	/	/	/	13%	/	/	/
CSc1ccc(C2c3c(-c4ccccc4O)n[nH]c3C(=O)N2Cc2ccncc2)cc1 (stereo not given)	23%	40µM*	2%	4%	0	4%	28µM*
SMILES	GLS inhibitor	IDH1 R132H inh	PGK inhibitor	Pin1 inhibitor	Resorufin autofl	WT IDH1 inh	mIDH1 confirm
N#Cc1nc(Nc2cccc([N+](=O)[O-])c2)nc(NC2CCCC2)n1	/	/	/	1%	/	/	/
O=S1(=O)N=C(Oc2ccc(C(F)(F)F)cc2)c2ccccc21	/	/	/	-2%	/	/	/
CC(=O)N1CCc2c(sc3c2c(=O)n(-c2ccccc2)c(=O)n3Cc2cccc(C(F)(F)F)c2)C1	3%	22µM*	-5%	9%	-12	7.9µM*	11µM*
O=C(COC(=O)CNC(=O)c1ccccc1)Nc1cc(C(F)(F)F)ccc1Cl	/	/	/	1%	/	/	/
CC(C)(C)OC(=O)Cc1nnc(-c2cc3ccccc3[nH]2)o1	/	/	/	0%	/	/	/
COc1ccccc1-c1noc(CSc2nnc(Cc3ccccc3)n2-c2ccc(C)c(C)c2)n1	3%	?	-1%	8%	-4	5%	?
O=S(=O)(c1ccc2c(c1)OCCO2)N1CCN(S(=O)(=O)c2cccc3cccnc23)CC1	/	/	/	23%	/	/	/
O=C(O)c1ccc(N2C(=O)c3[nH]nc(-c4ccccc4)c3C2c2cccc(F)c2)cc1 (stereo not given)	?	?	7%	-10%	-5	-18%	32µM*
CC1(C)CC(=O)C2=C(C1)N(c1cccnc1)C(N)=C(C#N)C2c1cccs1 (stereo not given)	27%	3%	3%	6%	/	/	/
COc1cc2cccc(OC)c(=O)c2c(O)c1OC	4%	3%	i	-1%	/	/	/
COc1cccc(S(=O)(=O)N2CCN(S(=O)(=O)c3ccc4c(c3)OCCO4)CC2)c1	/	/	/	-1%	/	/	/
CN(C)c1cccc(N2CCN(c3nn4c(=O)c5ccccc5nc4s3)CC2)c1	/	/	/	3%	/	/	/
CSc1nc(N(C)CCO)c2sc3nc(-c4ccco4)c4c(c3c2n1)CCC4	13µM*	-9%	?	/	/	/	/
COc1cccc(C2c3c(-c4ccccc4O)n[nH]c3C(=O)N2Cc2ccco2)c1 (stereo not given)	6%	52µM*	-9%	9%	0	-5%	40µM*
CCOc1cc(C=NN2CCCCCC2)ccc1O	11µM*	0%	-2%	-2%	/	/	/
Oc1ccc(/C=N/n2c(-c3ccccc3)n[nH]c2=S)cc1	16µM*	-5%	-3%	-3%	/	/	/
